# Source: ChEMBL document CHEMBL4513149, “CO-ADD screening of MMV (CH) - MMV compounds” (2021)
# Measured potencies and affinities stand elsewhere.
# Legend:
# Staphylococcus aureus = conditions: Concentration 20 uM; ASSAY_TEST Inhibition of Bacterial Growth; detection method Absorption (OD600); MEDIA CAMHB; plate type 384well; NBS; CORNING #3640; time 18 hr
# Escherichia coli = conditions: Concentration 20 uM; ASSAY_TEST Inhibition of Bacterial Growth; detection method Absorption (OD600); MEDIA CAMHB; plate type 384well; NBS; CORNING #3640; time 18 hr
SMILES,Inhibition (Staphylococcus aureus) [%],Inhibition (Escherichia coli) [%]
Cc1cc(C(=O)Nc2ccc(-c3ccccc3)cc2)no1,16.2,12.13
COc1cc(Br)cc2cc(C(=O)Nc3cccc(C(F)(F)F)c3)c(=O)oc12,7.48,1.89
CC1CC1C(=O)NC1CCN(CC2(c3ccccc3)CCCCC2)CC1 (centres undefined),14.54,6.55
CC[C@H](CO)NCCN[C@H](CC)CO.Cl.Cl,13.87,-1.24
CC(C)(C)OC(=O)N1CCN(c2cc(-c3ccc(Oc4ccccc4)cc3)n[nH]2)CC1,17.78,7.28
N#Cc1nc(-c2ccccc2)oc1S(=O)(=O)c1ccc(Cl)cc1,8.62,6.48
Cl.Cn1ccnc1CNCCS(=O)(=O)c1cccc(Nc2ccc(-c3cccc(F)c3)cn2)c1,24.8,8.19
Cc1ccc(S(=O)(=O)N2CCN(C(=O)c3cc(-c4ccccc4)n[nH]3)CC2)cc1,1.4,11.29
COc1ccc(CCN2CCC(NCc3cccc(N(C)C)c3)CC2)cc1,16.93,1.75
COc1cc(NC(=O)Cc2nn(C)c(=O)c3ccccc23)ccc1Cl,23.8,11.61
COc1ccc(Nc2ccccc2NC(=O)c2ccc(O)nc2)cc1,8.88,-4.3
FC(F)(F)c1ccc(N(c2cccnc2)C2CCN(c3ccc(C(F)(F)F)cn3)CC2)cc1,14.25,5.86
COc1ccc(C2(C(=O)Nc3ccc(Br)cc3)CCCC2)cc1,18.94,6.87
CC(C)(C)OC(=O)N1CCC(Cn2nc(-c3cnc4ccccc4c3)c3c(N)ncnc32)CC1,18.54,10.38
O=C(NC1=NCCS1)c1sc2cc(F)ccc2c1Cl,2.69,-4.46
CC(C)(C)c1cnc(NC(=O)c2ccccc2O)s1,23.8,4.86
Cc1ccc(S(=O)(=O)n2cc(-c3ccnc(N)c3)c3cc(Br)cnc32)cc1,9.7,-3.65
CC(C)(C)c1cc(C(=O)Nc2cccnc2)cc(C(=O)Nc2cccnc2)c1,15.23,6.88
CN1CCC(NCc2cccc(-c3ccc(S(=O)(=O)NCc4ccccc4)cc3)c2)CC1,14.84,4.63
NC(=O)c1cc(-c2ccsc2)ccc1OCCOc1ccccc1,14.87,5.41
c1ccc(Oc2ccc(-c3cncc(-c4ccc5[nH]ccc5c4)n3)cc2)cc1,11.46,11.21
Nc1ncnc2c1c(-c1cnc3ccccc3c1)nn2CC1CCNCC1,3.94,-4.76
CCC(NC(=O)c1ccccc1NC(=O)c1ccc(C)cc1)C(=O)OC (centres undefined),17.84,3.87
CCN(CC)CCCN1CCN(C(=O)c2cccc(-c3noc(C(F)(F)F)n3)c2)CC1,-0.71,-1.62
COc1ccc(C2=NN(C3CCCCCC3)C(=O)C2(C)C)cc1OCCCCOc1ccc(-c2nn[nH]n2)cc1,39.77,-0.89
NCCC(O)C(=O)N[C@@H]1C[C@H](N)[C@@H](OC2O[C@H](CN)[C@@H](O)[C@H](O)[C@H]2O)[C@H](O)C1OC1O[C@H](CO)[C@@H](O)[C@H](N)[C@H]1O.O=S(=O)(O)O.O=S(=O)(O)O (some centres undefined),14.32,11.24

SMILES,Inhibition (Staphylococcus aureus) [%],Inhibition (Escherichia coli) [%]
Cc1ccc2[nH]c3c(NCCN(C)C)ncnc3c2c1,20.13,7.48
COc1nc2ccc(Br)cc2cc1[C@@H](c1ccccc1)[C@@](O)(CCN(C)C)c1cccc2ccccc12.O=C(O)C(F)(F)F,17.15,2.08
NC(=O)c1cc(Br)ccc1OCCOc1ccccc1,12.29,-2.13
Cc1cccc(-c2nc(Nc3ccncn3)c3sccc3n2)n1,21.43,8.12
c1ccc(Oc2ccc(-c3cc(C4CCOCC4)[nH]n3)cc2)cc1,24.63,11.25
CCCn1c(CNc2ccccc2O)nc2ccccc21,17.07,4.85
COc1cncc(-c2cncc(N3CCN(c4ccncc4)CC3)n2)c1,18.85,13.61
CCCCc1ccc(C(=O)Nc2nccc3ccccc23)nc1,5.7,-0.87
Cc1noc(C)c1COc1cccc(C(=O)N=c2[nH]cccc2C)c1,21.93,6.93
Cc1nc2ccccn2c1C(=O)NCc1ccc(Cl)cc1,22.95,5.6
COc1cc(C2=NCCN2)ccc1-c1cn(-c2cccc(C3=NCCN3)c2)nn1,19.96,14.41
Cc1nnc(NC(=O)c2cn(-c3ccccc3)nc2-c2ccccc2C)o1,8.57,8.61
O=C(C1CCN(c2cc(-n3cccc3)ncn2)CC1)N1CCc2ccccc2C1,7.19,12.02
COc1ccc(-c2cc(NC(=O)c3ccc(F)cc3Cl)ccc2OC)cc1,17.79,8.24
CNC(=O)c1cc(S(=O)(=O)N2CCN(c3ccccn3)CC2)cs1,7.99,-1.66
CC1=Nc2ccc(Cl)cc2C(c2ccccc2)N1CCNC(=O)CN(C)C (centres undefined),20.65,6.95
Cc1cc(NC(=O)c2ccc(S(=O)(=O)N(Cc3ccccc3)C(C)C)cc2)no1,10.98,6.09
CN1CCN(c2cc(-c3ccc(F)cc3)nc(-c3ccncc3)n2)CC1,17.93,-5.05
CCC(=O)Nc1ccccc1C(=O)Nc1ccccn1,18.51,10.48
Cc1nc(-c2ccccn2)nc(NCCc2ccc(S(C)(=O)=O)cc2)c1Cl,4.78,-2.55
O=C(Nc1ccccc1-c1nc2c(C(=O)O)cccc2o1)c1ccccc1,12.25,-2.2
COc1cc(C2=NCCN2)ccc1-n1cc(-c2cccc(C3=NCCN3)c2)nn1.O=CO.O=CO,1.49,8.11
O=C(NCCN1CCCC1)c1cc(NCCN2CCOCC2)nc2ccc(Cl)cc12,22.71,6.99
Cl.O=C(Nc1ccc(N2CCNCC2)nc1)c1oc(-c2ccccc2)nc1C(F)(F)F,15.48,0.64
C[C@H](C(N)=O)N1CCCC[C@H]1c1ccc(OCc2cccc(F)c2)cc1,21.57,11.68
Cc1ccc2nc(Cl)c(CNCc3cccs3)cc2c1,2.71,-1.94

SMILES,Inhibition (Staphylococcus aureus) [%],Inhibition (Escherichia coli) [%]
CN1CCN(c2nccc3nc(-c4ccc(F)c(F)c4)[nH]c23)CC1,17.33,8.63
CC(C)(C)CN1C(=O)C(c2ccccc2)(c2ccccc2)N=C1N,17.09,4.18
O=C(Nc1nc(-c2ccccn2)cs1)c1cncn1-c1ccccc1,8.38,5.73
COc1ccc2nc(C)cc(OCC(=O)Nc3ccccc3OC)c2c1,18.5,13.22
Nc1ncnc2c1c(Cc1cccc3ccccc13)nn2CC1CCNCC1,-11.63,-7.67
Nc1ccc(C(=O)Nc2ccc(-c3nc4ccccc4o3)cc2)cc1,11.63,11.29
CCOc1ccccc1C(=O)Nc1cccc(-c2nc3ncccn3c2C)c1,2.54,10.22
Cc1ccc(Oc2ccc(NC(=O)CNc3ccccc3N3CCCC3=O)cc2)cc1,5.88,6.72
O=C(Nc1cccc(Cl)c1)c1cnc(N2CCN(c3ccncc3)CC2)c(Cl)c1,19.29,6.8
CS(=O)(=O)Cc1nc2ccccc2oc1=O,30.23,5.17
COc1ccccc1CNC(=O)c1cc(C2CC2)nc2c1cnn2C(C)C,13.79,-2.58
COc1ccc(-c2cncc3ccc(C(=O)NCCCn4ccnc4)nc23)cc1,13.71,12.75
c1ccc(Oc2ccc(-c3cc(N4CCOCC4)[nH]n3)cc2)cc1,17.8,4.28
CS(=O)(=O)N1CCC(CCn2nc(Cc3cccc4ccccc34)c3c(N)ncnc32)CC1,11.8,-2.01
O=C(NCc1ccco1)N1CCN(Cc2ccc(Cl)s2)CC1,6.8,-3.38
Clc1ccc(Cl)c(CO[C@H]2CCCC[C@@H]2n2ccnc2)c1,22.53,7.4
Cc1c[nH]c(CCNC(=O)c2cc(-c3ccc(Cl)cc3)cs2)n1,25.33,10.78
CCc1cc(=O)n(C)c(SC(C)C(=O)Nc2ccc(F)cc2)n1 (centres undefined),4.54,4.12
Clc1ccc(-n2cc(COc3ccnc4ccccc34)nn2)cc1,21.12,8.78
CC(Oc1cccc(Cl)c1)C(=O)Nc1ccc2oc(-c3ccncc3)nc2c1 (centres undefined),60.53,7.3
CCOC(=O)c1noc(N)c1-c1ccccc1,31.41,11.39
COC(=O)c1c(NC(=O)c2cc3ccccc3oc2=O)sc2c1CCN(Cc1ccccc1)C2,19.04,12.69
Clc1ccc(CCNc2cc(-c3ccccc3)nc3ncnn23)cc1,16.06,4.96
CC(C(=O)N1CCCC1)N1CCN(S(=O)(=O)c2ccc(C(C)(C)C)cc2)CC1 (centres undefined),8.1,-2.16
Cc1cc(C)n2nc(C(=O)Nc3cc(C(F)(F)F)ccc3N3CCOCC3)nc2n1,13.59,10.47
